Assay results taken from the supplement of paper PMC6555819.

How the values were obtained:
Experiment in all cases: PBM binding z-score (relative to random genomic background probes); higher = stronger binding; sequences stand for … in GC…GCGATTGACAGCGTAGAATGAAGG
[1] = system: PPARg:RXRa DBDmut IVT, anti-RXR (DBD mutation: RXRa K156A/R161A, NR concentration 270 nM, RXRa partner concentration 90 nM)
Method in brief: (§1)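 The probes on custom Agilent 4×180K protein-binding microarrays were double-stranded, with 34-nt variable regions bearing direct-repeat seeds, single-nucleotide variants, half-site ablations and random human genomic background sequences. Incubation lasted 1 h with ligand-free nuclear receptor dimers in PBS pH 7.4, 2% milk, 0.02% Triton X-100, 1 mM DTT, 0.2 mg/mL BSA and 0.4 mg/ml salmon testes DNA. Antibodies against each partner (one per run) detected bound dimers, and fluorescence scans were regression-normalized. Binding z-scores take the random background probes as reference.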

[2] = system: PPARg:RXRa IVT, anti-PPARg (NR concentration 270 nM, RXRa partner concentration 90 nM)
Method in brief: as §1

[3] = system: PPARg DBDmut:RXRa IVT, anti-PPARg (DBD mutation: PPARg1 K132A/R137A, NR concentration 270 nM, RXRa partner concentration 90 nM)
Method in brief: as §1

[4] = system: PPARg DBDmut IVT, anti-PPARg (DBD mutation: PPARg1 K132A/R137A, NR concentration 270 nM)
Method in brief: as §1

[5] = system: PPARg homodimer (NR concentration 180 nM)
Method in brief: as §1

[6] = system: PXR:RXRa (NR concentration 270 nM, RXRa partner concentration 90 nM)
Method in brief: as §1

[7] = system: PXR homodimer (NR concentration 270 nM)
Method in brief: as §1

[8] = system: RARa:RXR (NR concentration 270 nM, RXRa partner concentration 90 nM)
Method in brief: as §1

[9] = system: RARa homodimer (NR concentration 270 nM)
Method in brief: as §1

[10] = system: RARb:RXRa (NR concentration 270 nM, RXRa partner concentration 90 nM)
Method in brief: as §1

Row | Sequence | PBM binding z-score [1] | PBM binding z-score [2] | PBM binding z-score [3] | PBM binding z-score [4] | PBM binding z-score [5] | PBM binding z-score [6] | PBM binding z-score [7] | PBM binding z-score [8] | PBM binding z-score [9] | PBM binding z-score [10]
1 | CATACTGGGCCATCAGGTCATTGATATCAACGTT | 4.24 | 4.71 | 0.816 | 1.18 | 1.3 | 1.99 | 0.876 | 2.16 | 0.345 | 2.25
2 | GGAACGAGGGCATTCGAGTAGATAGCATGGCGAT | 2.87 | 2.05 | -0.011 | -0.669 | -0.256 | 0.557 | -0.0789 | 0.335 | -0.251 | 1.56
3 | TCTATTAGTTGATGAGGGCAACCGAAACAGCGGA | 2.06 | 0.967 | 0.312 | 0.843 | 1 | 0.877 | 0.351 | 0.981 | 0.755 | 1.41
4 | TCTTGTAGGTCAGCAGGTTAAGAAAGCTGGCCAA | 6.85 | 7.39 | 2.94 | 2.48 | 2.31 | 1.95 | -0.0454 | 2.84 | 0.787 | 3.91
5 | CCTGCTAGGTCAATGGTCATCTAAAGCAGCTCGC | 4.11 | 3.89 | -0.358 | -0.372 | 1.1 | 1.35 | -0.609 | 2.05 | -0.14 | 3.75
6 | CCTAGTTGGTCAAGGTCAGACACGCTATAGGTAC | 1.83 | 2.54 | 0.343 | 0.91 | 2.01 | 2.52 | 1.51 | 2.45 | 2.36 | 3.6
7 | AATACAGGGTCACTAGGCTAGAGTAGGTACGAAT | 3.32 | 5.41 | 1.74 | 1.68 | 2.15 | 2.96 | 0.638 | 3.99 | 1.21 | 4.28
8 | ATCTCCAGGTAAAGATAGTTCAGTGAATGCAAAT | 0.28 | 0.419 | 1.11 | 1.09 | 0.798 | 1.1 | 1.1 | 0.0525 | 1.34 | 0.907
9 | CGTCCAAGGTCAGAGAGGTCAGTGATTGCCGAGT | 3.12 | 3.08 | -0.867 | -0.653 | 4.12 | 5.79 | 10.6 | 4.66 | 1.54 | 5.09
10 | AGAATGAGGTTACCAAAGATCAGGTAAACGCTTG | 3.32 | 3.43 | 0.874 | 0.666 | 0.758 | 1.64 | -0.0452 | 2.29 | 0.183 | 2.09
11 | CTCGAAAGGTCGGTTGAGGTGAATATACGGATAA | -0.113 | 1.11 | 0.319 | 0.349 | 0.741 | 3.62 | 0.148 | 2.94 | 0.256 | 3.27
12 | TCATATAGGTAAATGCGAGGTGAAAGTCCGATCT | 4.13 | 3.06 | 1.27 | 1.1 | 1.14 | 1.1 | 0.0797 | 1.67 | 1.15 | 0.77
13 | CCTATTAGTTGACCAAAAGGGCAACCGAAGCTCG | 0.681 | 1.22 | -0.0971 | 1.05 | 2.38 | 1.09 | 0.687 | 1.37 | 1.39 | 2.51
14 | CGAACTAGGTCATACAGGACAGTGAATACATTGA | 8.15 | 8.47 | 4.73 | 2 | 1.93 | 1.48 | 0.551 | 2 | 0.758 | 3.5
15 | TTTATTAGTTGAAGGGCAACCGACGAGTCCGTTT | 0.976 | 0.967 | 0.878 | 1.23 | 1.41 | 0.818 | 1.45 | 0.575 | 1.48 | 1.68
16 | CAAACTAGGTCACAGAGGTCAAAGGCCGTGCGTA | 8.7 | 8.85 | 6.92 | 3.61 | 5.45 | 6.54 | 10.8 | 7.58 | 2.81 | 5.22
17 | TGAATGAGGTTACAGATCAGGGAACGTGGCGTCG | 2.62 | 3.25 | 0.697 | 0.0776 | 0.777 | 0.892 | -0.64 | 1.67 | 0.0673 | 1.9
18 | AGTCAAAGTTCATATAGGTAACGTAAGATATGCT | 0.943 | 3.97 | 1.58 | 0.96 | 2.46 | 4.96 | 5 | 3.57 | 1.52 | 4.69
19 | CCAGACAGGTGAAAGGTAACTCATTCTGGTACGC | 2.34 | 3.01 | -0.114 | -0.175 | 1.3 | 1.12 | 0.37 | 2.12 | 1.09 | 1.4

Row | Sequence | PBM binding z-score [1] | PBM binding z-score [2] | PBM binding z-score [3] | PBM binding z-score [4] | PBM binding z-score [5] | PBM binding z-score [6] | PBM binding z-score [7] | PBM binding z-score [8] | PBM binding z-score [9] | PBM binding z-score [10]
20 | CCTAGTTGGTCAAGGTCACACAGGCTATAGGTAC | 2.08 | 3.64 | 0.89 | 0.538 | 3.81 | 4.67 | 3.92 | 4.96 | 2.03 | 4.34
21 | ACTAGCAGGCCAAGGATCACTCAAGATTAGTCCG | 0.88 | 0.675 | -0.388 | -0.36 | 0.0853 | -0.479 | -0.469 | -0.293 | 0.362 | 0.296
22 | CCTAACGGGTCACGAGGTTATAGCACGACGAGCG | 3.39 | 4.94 | 1.47 | 0.866 | 2.3 | 4.45 | 0.408 | 5.55 | 1.42 | 4.27
23 | CGTCCAAGGTCAATGCTAGGTTAGTGAAAGCATT | 2.98 | 3.27 | 0.204 | -0.204 | 2.37 | 3.78 | 0.753 | 3.88 | 0.52 | 5.04
24 | AATCAAAGTTCAGGACGAGGTAACGTAAAGCACG | -0.649 | 0.571 | 0.569 | 0.969 | 1.98 | 2.9 | 1.19 | 2.55 | 1.39 | 4.19
25 | AGAACGAGGGCACGCTGAGTAGATAGCAGAGTAG | 4.04 | 3.83 | 1.29 | 0.195 | 0.114 | 0.201 | -0.149 | 0.712 | -0.354 | 2.4
26 | AGTCAAAGTTCACTAGGTAACGGAAGATTCAGCT | 2.88 | 4.85 | 0.928 | 0.734 | 2.34 | 4.05 | 2.12 | 3.09 | 1.02 | 4.71
27 | CGAACTAGGTCAGAATAGGACAGTGAAGGATGAT | 6.67 | 6.96 | 2.83 | 1.87 | 0.535 | 0.652 | 0.356 | 1.01 | 0.988 | 2.73
28 | ATATGTAGGTTACATCCGGGTCATGCAGGCTATG | 7.41 | 7.25 | 2.04 | 1.91 | 1.38 | 3.26 | 0.751 | 3.55 | 0.629 | 2.36
29 | GCTAGTTGGTCAGTCAAAGGTCACACACCGGTCG | 1.51 | 3.42 | -0.105 | 0.277 | 3.62 | 5.2 | 1.01 | 6.33 | 1.11 | 4.36
30 | TCGAGTAGGTTAGGGGCATCCAGAATGGCGTCGA | 1.78 | 1.45 | -0.511 | -0.719 | 0.537 | 0.349 | -0.0589 | 0.496 | -0.597 | 1.18
31 | TAGCCTAGGTCATGGGGGCCAGTATAGTGTCGGC | 1.91 | 4.23 | 4.89 | 4.09 | 2.19 | 3.01 | 0.254 | 3.41 | 0.4 | 4.04
32 | CCTGGGAGGACAACAGGAGGTCAGAGCTGCCAGA | -0.657 | 0.776 | -0.434 | -1.21 | 1.8 | 2.12 | 0.631 | 2.3 | 1.11 | 2.95
33 | TCATATAGGCAAATGCTAGGTGAAAGTCCGATCT | 2.29 | 0.809 | 0.452 | 0.623 | 0.286 | 0.34 | 0.108 | 0.528 | 0.507 | 0.0925
34 | ATCTCTAGGTAATAAGTTCAGTGAAAGAGAGGAC | 2.07 | 2.06 | 1.58 | 1.43 | 1.52 | 1.7 | 2.13 | 0.943 | 1.54 | 1.83
35 | ATCGAAAGGTCGACGTGAGTATAGAGAAAGGGAA | -0.328 | 1.19 | 1.19 | 0.607 | 0.972 | 2.21 | 0.153 | 2.94 | -0.0772 | 3.82
36 | CGTCCAAGGTCAGGAGGTCAGTGAAAGCGACGTG | 2.95 | 3.93 | -0.53 | -1.29 | 5.26 | 4.65 | 1.1 | 6.11 | 1.5 | 5.52
37 | ATATGTAGGTTACCTCCGGGTCATTCAGGCTATG | 7.18 | 6.7 | 1.67 | 1.41 | 1.74 | 3.67 | 1.8 | 3.75 | 0.561 | 2.51
38 | TTACCAAGGTGAGCTGAGGTCTTTGATCCAACTC | 0.776 | 1.72 | -0.073 | -0.0335 | -0.466 | 2 | -0.613 | 2.56 | -0.713 | 1.17
